Compound activity as filed in PubChem.
An excerpt weighted towards active compounds, which were near 5% of everything screened.
TSHR ag – qHTS Assay for Agonists of the Thyroid Stimulating Hormone Receptor; 0.48% of 73,000 active; Thyrotropin receptor (Homo sapiens), P16473; Potency, µM (doses to about 57.1 µM), for the others: at the top dose activation, actives largely listed as activators; HEK293-CNG-TSHR cells (CNG channel as cAMP sensor), membrane potential dye, cAMP; AID 926, 2007; active = well fitted activation curve with a large enough effect in the main read-out, with a control signal flat, not every such curve was filed as active; inconclusive = small, poorly fitted or top-dose-only effect, or a change in a side signal; inactive = no such curve, though single readings can be large or run the other way; % of control where 0% means no effect;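 note: the control signal comes from parental cells without the receptor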
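HEK 293 cells stably expressing TSHR and a modified CNG channel, with CNG-only parental cells as counterscreen, were preloaded 60 min at room temperature with membrane potential dye containing 100 uM RO 20-1724. Compound exposure was 30 min, and depolarization was read as fluorescence at 590 nm.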
Caspase-7 inhib – qHTS Assay for Allosteric/Competitive Inhibitors of Caspase-7; 0.02% of 75,000 active; AID 889, 2007; recombinant caspase-7, Ac-DEVD-AFC fluorescence rate; Potency, µM (doses to about 57.5 µM), inactives show at the highest dose activity change, negative = inhibition, usual class: inhibitors; active = well fitted inhibition curve with a large enough effect in the main read-out, with a control signal flat, not every such curve was filed as active; inconclusive = small, poorly fitted or top-dose-only effect, or a change in a side signal; note: % of control where 0% means no effect
USP2a inh – qHTS Assay for Inhibitors of Ubiquitin-specific Protease USP2a. USP2a enzymatic assay, qHTS inhibition. Potency, µM (series often up to 38.3 µM), inactives show top-dose activity change, negative = inhibition, actives largely listed as inhibitors. 0.1% of 60,000 active; note: nearly all actives have a fitted effect of over 60% in size
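USP2 core (20 nM final) was preincubated with compound for 30 min at RT in 20 mM Tris-HCl pH 8.0, 2 mM CaCl2, 2 mM beta-mercaptoethanol; Ub-PLA2 (20 nM) plus NBD C6-HPC (20 uM) then added, fluorescence read after 2.5 h.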
CRE-bla Fsk – Cell signaling CRE-BLA (Fsk stim); AID 662, 2007; CHO CRE-bla reporter (cAMP response element driving beta-lactamase), forskolin EC10, beta-lactamase ratio; 2.5% of 71,000 active; Potency, µM (doses to about 38.2 µM), for inactives: at the highest dose activity change, negative = inhibition, hits mostly activators; active = well fitted activation curve with a large enough effect in the signal ratio, with a control signal flat, not every such curve was filed as active; inconclusive = small, poorly fitted or top-dose-only effect, or effect the other way, or a change in a side signal; the % refers to the signal ratio; note: % of control where 0% means no effect
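Reporter-gene assay: CHO cells with beta-lactamase behind cAMP responsive elements, co-treated with compound and EC10 NKH 477 for 3 hours at 37 degrees Celsius. Activity came from the 460/530 nm CCF4 emission ratio.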
Caspase-1 inhib – qHTS Assay for Allosteric/Competitive Inhibitors of Caspase-1; Caspase-1 enzyme, Ac-WEHD-AFC fluorogenic rate; Potency, µM (doses to about 57.5 µM), without a hit: at the highest dose activity change, negative = inhibition, most hits filed as inhibitors; P29466; 0.03% of 75,000 active;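 note: plate controls were vehicle for no effect and no substrate for full effect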
HEK293 cAMP ctrl – qHTS Assay for Agonists of the Thyroid Stimulating Hormone Receptor: Activators of Intracellular cAMP Concentrations in Parental HEK 293. parental HEK293 CNG cAMP sensor, membrane potential fluorescence. AID 938, 2007. 2.5% of 73,000 active. Potency, µM (top dose mostly 57.1 µM), without a hit: at the top dose activation, most hits filed as activators; note: % of control where 0% means no effect; nearly all actives have a fitted effect of over 55% in size
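Counterscreen for endogenous-receptor signalling: CNG-channel HEK 293 cells report cAMP rise by membrane depolarization. After 60 min dye equilibration with 100 uM RO 20-1724, compounds incubated 30 min before bottom-read fluorescence at 590 nm.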
Numbers without * were called inactive; u = inconclusive; x = no result given; [ ] = dose if it differs, or a comment. Unless noted, calls come from the whole dose curve; as a rule, active = well fitted curve in the direction sought with a large enough effect; inconclusive = small, poorly fitted or top-dose-only effect, or another doubt; inactive = no such curve, though single readings can be large; an effect the other way counts as inactive or inconclusive. Potency is the fitted concentration of half-maximal effect.

SMILES	TSHR ag	Caspase-7 inhib	USP2a inh	CRE-bla Fsk	Caspase-1 inhib	HEK293 cAMP ctrl
CN(Cc1ccccc1)c1oc(COc2ccccc2F)nc1C#N	u	-2%	x	21%	0%	25µM*
N#Cc1ccccc1-c1ccc2ncnc(NCc3cccs3)c2c1	u	-5%	98%	u	-4%	16µM*
CCNc1ncc2nc(-c3cn(C)c4ccccc34)c(=O)n(C[C@H]3CCCO3)c2n1	1%	-2%	260%	0.79µM*	x	-6%
CCNc1ncc2nc(-c3cccs3)c(=O)n(C[C@H]3CCCO3)c2n1	u	u	116%	u	x	u
CC(=O)c1c(C)nc2cc(Cl)ccc2c1N	5%	0%	-3%	10µM*	0%	15%
COc1ccc(-c2nnc(COc3ccc4ccccc4c3)o2)cc1OC	u	-3%	41%[7.66 µM]	u	-5%	4µM*
CCCN(CCC)c1nc2ccccc2nc1C(C#N)C(=O)OCCOC (stereo unspecified)	x	u	-5%	13µM*	x	18%
O=[N+]([O-])c1ccc(CSc2ncnc3c2ncn3[C@@H]2O[C@@H](CO)[C@@H](O)[C@H]2O)cc1	7%	0%	4%	-6%	-4%	-10%
COc1ccccc1CCn1c(=O)c(-c2ccc(F)c(F)c2)nc2cncnc21	u	-18%	194%	10µM*	-14%	u
CCCCCCC/C=C/C1=CC2(C)CC1(C)C(CCCCCCC)CC2=O (stereo unspecified)	-9%[11.4 µM]	0%[11.5 µM]	x	x	0%[11.5 µM]	-4%[11.4 µM]
Cc1ccc2c(CSc3nc4ccccc4c(=O)n3CCCO)cc(=O)oc2c1	u	-1%	45%	2µM*	2%	u
Cc1onc(-c2ccccc2)c1C(N)=O	0%	3%	-3%	2%	0%	-9%
CCCNC(=O)OC[C@@H]1O[C@H](CCON=C(C)C)C=C[C@@H]1Oc1ccc(OC)cc1	3%[11.4 µM]	0%[11.5 µM]	x	x	-4%[11.5 µM]	-2%[11.4 µM]
N#Cc1c(-c2cccs2)cc(-c2cccnc2)nc1N	2%	-22%	0%	4µM*	u	5%
CCc1c(C)sc(NC(=O)c2ccco2)c1C(=O)N1CCCCC1	10%	-3%	10%	u	-3%	6%
COCCNC(=O)CN(C(=O)Cn1nnc2ccccc21)c1ccccc1	0%	1%	4%	-1%	-1%	-3%
COc1ccc(-c2nnc(CSc3nc4ccccc4c(=O)n3C)o2)cc1OC	u	7%	6%	u	-1%	25µM*
COc1ccc(-c2cc(C(=O)NCc3cccs3)no2)cc1OC	30%	-4%	x	u	-1%	2%
COCCN1Cc2cccc(C(=O)Nc3cc(OC)ccc3OC)c2C1=O	12%	1%	2%	10µM*	-2%	6%
CCc1nc(SCCO)c2oc3ccccc3c2n1	-14%	0%	-2%	4µM*	0%	2%
COCCNc1ncnc2ccc(-c3ccccc3C(F)(F)F)cc12	u	-4%	3%	u	2%	u
Cc1nn(-c2ccc(Cl)cc2)c2sc(C(=O)N3CCN(C(=O)c4ccco4)CC3)cc12	1%	0%	-3%	-2%	1%	4%
N#Cc1c(N)n(CCCN2CCOCC2)c2nc3ccccc3nc12	-2%	u	10%	13µM*	x	16%
Cc1ccc(-c2nnc(N3CCOCC3)c3ccccc23)cc1S(=O)(=O)NCC1CCCO1 (stereo unspecified)	9%	1%	16%	3.2µM*	0%	-5%
Cc1cccn2c(=O)c3cc(C(=O)NCC4CCCO4)n(C)c3nc12 (stereo unspecified)	3%	-5%	0%	u	-6%	13%
SMILES	TSHR ag	Caspase-7 inhib	USP2a inh	CRE-bla Fsk	Caspase-1 inhib	HEK293 cAMP ctrl
CC(C)=C[C@H]1[C@@H](COC(=O)c2ccccc2Cl)C1(C)C	u	3%[11.5 µM]	x	-2%[7.6 µM]	-2%[11.5 µM]	u
COC(=O)c1[nH]c2cc(OC)c(OC)cc2c1NC(=O)c1cccc(OC)c1	u	2%	31%	10µM*	0%	-32%
CC(C)OCCCn1c(-c2ccco2)nc2nc3ccccc3nc21	9%	u	23%	7.9µM*	x	10%
N#C/C(=C\N1CCNC1=S)C(=O)c1ccc2ccccc2c1	13%[11.4 µM]	-5%[11.5 µM]	x	0%[7.6 µM]	-2%[11.5 µM]	15%[11.4 µM]
COc1cc(-c2c(C#N)c(N)nc3c2c(C)nn3-c2ccc(C)c(C)c2)cc(OC)c1OC	14%	-26%	35%	2.5µM*	u	7%
COc1ncc2nc(-c3cccs3)c(=O)n(C)c2n1	-8%	u	120%	3.2µM*	x	10%
COC(=O)c1ccccc1	u	2%	x	-2%	-2%	3%
CC(=O)C(C)Oc1ccc2c3c(c(=O)oc2c1)CCCC3 (stereo unspecified)	u	0%	-10%	u	-3%	u
Cn1c(=O)[nH]c(=O)c2c1nc(N1CCCCC1)n2CCCSc1nc2ccccc2s1	x	-2%	29%	2.5µM*	-2%	13%
CC1(C)N=C(N)N=C(N)N1c1cccc(OCc2cccc(N)c2)c1	-9%[11.4 µM]	-1%[11.5 µM]	x	8%[7.6 µM]	2%[11.5 µM]	14%[11.4 µM]
O=C(Nc1sc2c(c1C(=O)O)CCCCC2)c1ccco1	9%	-3%	u	6%	-2%	12%
c1csc(-c2csc3nc(CN4CCOCC4)nc(NCc4ccc5c(c4)OCO5)c23)c1	u	-6%	7%	u	-5%	13µM*
COc1ccc(-c2cn3c(C)c(C(=O)Nc4cccc(C)n4)sc3n2)cc1	18%	-1%	32%	12%	-7%	18%
O=C(Nc1ccc(Nc2ccc3c(c2)C(=O)c2ccccc2C3=O)c2c1C(=O)c1ccccc1C2=O)c1ccccc1	-45%[11.4 µM]	-1%[11.5 µM]	x	3%[7.6 µM]	3%[11.5 µM]	0%[11.4 µM]
c1ccc(CSc2nnc(-c3cccs3)n2Cc2ccco2)cc1	u	-1%	27%	6%	-2%	25µM*
CCOc1ccc(OCC)c(NC(=O)CSc2nc3cccnc3n2C)c1	u	-6%	32%	u	-10%	32µM*
OC[C@@H]1O[C@@H](n2cnc3c(NC4CCCCC4)ncnc32)[C@@H](O)[C@H]1O	x	-2%	4%	2%	-1%	21%
